Data as given in PubChem BioAssay.
“And” between values parts separate entries of the source, which are not always exact repeats. Equal entries are not always repeated. For some assays here: Potency and affinity values are given separately. The source made the active and inactive calls. Rule as the data show it, unless noted: active = parasite load remaining mostly below about 12% (no sharp cut-off); inactive = mostly above about 10%. Square brackets hold non-standard residues; d marks the D form. Peptide text beside a SMILES is read from it. Orn = NCCC[CH](N)C(=O)O

Key:
[1] = liver-stage malaria parasite growth inhibition, primary screen, cell-based, HepG2, luciferase luminescence, HepG2 viability (AID 624349);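 also: 100% = mean of DMSO negative control wells on the same plate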; conditions: P. berghei liver stage in HepG2, luciferase luminescence, concentration not given here; parasite load remaining: stronger effect = lower value; viability: measured here: HepG2 viability without parasites
[2] = differential killing of epithelial or mesenchymal cells, primary screen, imaging, PC-3E GFP, TEM4-18 mCherry, co-culture (AID 1345086;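 active = compounds killing one labelled cell type while sparing the other, by normalised counts and ratio limits, not self-fluorescent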;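 as to all read-outs here: cells exposed to compound for 72 h before imaging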;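 as to red/green cell ratio (normalised): normalised mesenchymal count divided by normalised epithelial count so high means epithelial killing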); conditions: imaging cell counts, at 1 µM; for red/green cell ratio (normalised): actives lie on both sides, counts scaled to control wells, 1 = unselective
[3] = sensitizers of A549 cells to miR-34 induction, primary screen, imaging, A549 dox-inducible miR-34, nuclei and caspase counts (AID 1347080;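 active = compounds whose cell count with miR-34 switched on is under 0.7 times the count with it off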); conditions: A549 miR-34 inducible, Hoechst nuclei count, 48 h
[4] = polyglutamine-triggered caspase-3 activation inhibitors, cell-based (AID 1583); conditions: polyglutamine-induced caspase-3 activation, cell assay; stronger effect = higher value;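 tested at 10 µM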
[5] = suppressors of polyQ aggregation in yeast, 75Q-TubU reporter (AID 1593); conditions: Yeast 75Q polyglutamine aggregation reporter
[6] = rescue of polyQ-huntingtin neuronal dysfunction in worms, whole organism, C. elegans mechanosensory neurons, N-terminal huntingtin (AID 1599); conditions: touch response, stronger effect = higher value
[7] = inhibitors of mitochondrial cytochrome c release, biochemical, purified mitochondria (AID 1603); conditions: stronger effect = lower value;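 also: mouse liver mitochondria challenged with calcium chloride; signal normalized to the plate average as 100%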
[8] = inhibitors of polyQ protein aggregation (AID 1604); conditions: polyglutamine-induced protein aggregation inhibition assay; stronger effect = higher value; tested at 2.5 µM
[9] = enhancers of glutamate uptake in motor neurons, MN-1 cell line (AID 1612); conditions: MN-1 motor neuron cells, stronger effect = higher value;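 also: tested at 1 µM final; 0% = mean of DMSO vehicle wells on each plate; positive means more glutamate uptake than control and negative means less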
[10] = reducers of polyQ inclusions in PC12 cells, cell-based, NGF-treated PC12, GFPQ80 (AID 1614); conditions: PC12 NGF-treated GFP-polyQ80 inclusion reduction;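 also: lower means fewer inclusions and 0 means no inclusions at all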
[11] = suppressors of polyglutamine aggregation in yeast, 75Q-TubH (AID 1616); conditions: S. cerevisiae 75Q-TubH polyglutamine aggregation suppression; stronger effect = higher value
[12] = phospholipid biosynthesis inhibitors in animal cells, primary screen, cell-based, LOPAC library, screen 4 (AID 1347384; call rule not given here); conditions: phospholipid biosynthesis inhibition screen, at 10 µM
[13] = measured here: epithelial PC-3E GFP cell survival
[14] = measured here: mesenchymal TEM4-18 mCherry cell survival
[15] = stronger effect = lower value, cell number ratio, induced over uninduced
[16] = measured here: relative caspase fold change +Dox/-Dox
[17] = measured here: total cells with miR-34 induction, stronger effect = lower value
[18] = measured here: total cells without miR-34 induction

Compound	parasite load remaining [1]	viability [1]	red/green cell ratio (normalised) [2]	normalised cell number [2, 13]	normalised cell number [2, 14]	fold change [3, 15]	fold change [3, 16]	cell count [3, 17]	cell count [3, 18]	inhibition [4]	score [5]	rescue above control [6]	cytochrome c release ratio [7]	inhibition of aggregation [8]	glutamate uptake change [9]	inclusion score [10]	aggregation suppression score [11]	outcome [12]
CCCC[C@@H](CC)COC(=O)c1ccccc1O	49.2% (inactive)	118%	0.88 (inactive)	1.19	1.04	0.858 (inactive)	1.6	11400	13300	–	–	–	–	–	–	–	–	–
CN[C@@H]1[C@@H](O[C@H]2O[C@H](CO)[C@@H](N)[C@H](O)[C@H]2O)O[C@H]2C[C@@H](N)[C@H](O[C@H]3[C@H](O)[C@@H](O)[C@H](N)C[C@@H]3N)O[C@@H]2[C@@H]1O	70.7% (inactive) and 61.8% (inactive)	108% and 98.4%	1.38 (inactive)	0.99	1.36	0.903 (inactive)	5.22	12300	13600	–	–	–	–	–	–	–	–	–
O=C(O)C1=C(CSc2nnnn2CS(=O)(=O)O)CS[C@@H]2C(NC(=O)[C@H](O)c3ccccc3)C(=O)N12 (stereo partly specified)	57.8% (inactive)	103%	0.95 (inactive)	1.08	1.03	0.834 (inactive)	4.26	10700	12900	–	–	–	–	–	–	–	–	–
O=C(N[C@@H](CO)[C@H](O)c1ccc([N+](=O)[O-])cc1)C(Cl)Cl	85.6% (inactive) and 68.5% (inactive)	77.9% and 95.2%	0.9 (inactive)	1.15	1.04	1 (inactive)	1.84	11600	11600	–	–	–	–	–	–	–	–	–
CC(C)(C)NC(=O)[C@H]1CCC2C3CCC4NC(=O)C=C[C@]4(C)C3CC[C@@]21C (stereo partly specified)	30.5% (inactive)	97.9%	1.12 (inactive)	0.62	0.69	0.895 (inactive)	2.7	11000	12300	–	–	–	–	–	–	–	–	–
CC(C)CC1NC(=O)C(CCCN)NC(=O)C(C(C)C)NC(=O)C2CCCN2C(=O)C(Cc2ccccc2)NC(=O)C(CC(C)C)NC(=O)C(CCCN)NC(=O)C(C(C)C)NC(=O)C2CCCN2C(=O)C(Cc2ccccc2)NC1=O (stereo unspecified) (cyclo(FPV[Orn]LFPV[Orn]L); configuration not given here)	-0.175% (inactive)	12.4%	0.94 (inactive)	0.39	0.37	0.889 (inactive)	1.03	2080	2340	–	–	–	–	–	–	–	–	–
CC1OC1P(=O)(O)O (stereo unspecified)	59.9% (inactive) and 33.6% (inactive)	74.5% and 90.1%	1.09 (inactive)	1.06	1.16	–	–	–	–	-3.29%	1.42	16.3	6.79	83.9%	-1.38%	2	1.43	inactive
C[N+](C)(C)CCOP(=O)([O-])OP(=O)(O)OC[C@H]1OC(n2ccc(N)nc2=O)[C@H](O)[C@@H]1O (stereo partly specified)	169% (inactive) and 55.3% (inactive)	92.4% and 97.3%	1.29 (inactive)	0.95	1.22	0.9 (inactive)	4.71	12600	14000	–	–	–	–	–	–	–	–	–
COCC1=C(C(=O)OC(C)OC(=O)OC(C)C)N2C(=O)[C@@H](NC(=O)/C(=N/OC)c3csc(N)n3)[C@H]2SC1 (stereo partly specified)	42.3% (inactive)	194%	1.05 (inactive)	0.94	0.99	0.924 (inactive)	3.66	12100	13100	–	–	–	–	–	–	–	–	–
C[C@H]1CC2C([C@@H](O)C[C@@]3(C)C2CC[C@]3(O)C(=O)COC(=O)CCC(=O)O)[C@@]2(C)C=CC(=O)C=C12 (stereo partly specified)	83.5% (inactive)	148%	0.8 (inactive)	1.3	1.04	0.962 (inactive)	2.48	7610	7910	–	–	–	–	–	–	–	–	–
CCCCCCCCCCC[C@@H](C[C@H]1OC(=O)[C@H]1CCCCCC)OC(=O)[C@@H](CC(C)C)NC=O	118% (inactive) and 62.8% (inactive)	86.3% and 114%	1.11 (inactive)	0.96	1.07	0.887 (inactive)	2	11500	13000	–	–	–	–	–	–	–	–	–
CO/N=C(/C(=O)N[C@@H]1C(=O)N2C(C(=O)O)=C(CSc3nc(=O)c(O)nn3C)CS[C@H]12)c1csc(N)n1	147% (inactive) and 79.9% (inactive) and 62.4% (inactive)	82.1% and 106% and 101%	1.22 (inactive)	1.02	1.24	0.888 (inactive)	3.26	11700	13200	–	–	–	–	–	–	–	–	–
CC(=O)O[C@]1(C(C)=O)CCC2C3C=C(C)C4=CC(=O)CCC4(C)C3CCC21C (stereo partly specified)	94.3% (inactive) and 19.1% (inactive)	74.8% and 83.8%	0.94 (inactive)	1.18	1.11	0.897 (inactive)	2.81	9250	10300	–	–	–	–	–	–	–	–	–
CNCC[C@@H](Oc1ccccc1)c1ccccc1	48% (inactive)	116%	1.13 (inactive)	1.27	1.44	0.971 (inactive)	1.23	10900	11200	–	–	–	–	–	–	–	–	–
